# High-throughput results deposited in PubChem by National Center for Advancing Translational Sciences (NCATS).
# TDP1 cell CPT: DT40-hTDP1 cell growth loss with CPT; chicken DT40 Tdp1-/-;hTDP1 cells + 20 nM CPT, ATP luminescence, 48 h; Potency, µM (highest dose often 46.2 µM), for the others: at the top dose activity change, negative = growth inhibition, most hits filed as inhibitors; 420,000 tested, 12% active; AID 686979; further: potency means the concentration at half of the fitted maximal effect; on the % scale 0 is the no-effect control and ±100 the full control effect; nearly all actives have a fitted effect of over 55% in size
#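 Chicken DT40 Tdp1-/- cells complemented with human TDP1, 400 cells/well, exposed to compounds plus 20 nM camptothecin for at least 48 h at 37 C; viability read as ATP content by CellTiter-Glo luminescence.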
# IL1B secr inh: inflammasome signaling inhibition, IL-1 beta readout; THP-1 LPS/ATP IL-1B secretion, AlphaLISA, 16 h; stronger effect = lower value; activity change, % at 57.5 µM; 360,000 tested, 4.7% active; in the data active means activity change below about -50%; inconclusive means mostly about -30% to -49%; further: on the % scale 0 is the no-effect control and ±100 the full control effect
#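 THP-1 cells pretreated 1 hr with compounds (up to 57.5 uM final), then stimulated with LPS (250 ng/mL final) plus ATP (1.25 mM final); secreted IL-1B measured by AlphaLISA after 16 hr, decreased signal indicating inhibition.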
# DT40 TDP1 no CPT: qHTS for Inhibitors of human tyrosyl-DNA phosphodiesterase 1 (TDP1): qHTS in cells in absence of CPT; DT40 Tdp1-/- hTDP1 cells, no CPT, ATP luminescence, 48 h; Potency, µM (series often up to 46.2 µM), inactives show at the top dose activity change, negative = growth inhibition, hits mostly inhibitors; 420,000 tested, 15% active; AID 686978, 2013; further: potency means the concentration at half of the fitted maximal effect; on the % scale 0 is the no-effect control and ±100 the full control effect; nearly all actives have a fitted effect of over 55% in size
#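 Chicken DT40 Tdp1-/- cells stably complemented with human TDP1 were seeded at 400 cells/well with DMSO in place of 20 nM camptothecin. After compound pinning, cells grew at least 48 hr at 37 °C; viability read by CellTiter-Glo luminescence.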
# TDP1 block: blocks human tyrosyl-DNA phosphodiesterase 1; Q9NUW8; 350,000 tested, 0.28% active; Potency, µM (titrated, usually from 130 µM), without a hit: at the highest dose activity change, negative = inhibition, hits mostly inhibitors; recombinant TDP1, AlphaScreen DNA substrate cleavage; further: potency means the concentration at half of the fitted maximal effect; on the % scale 0 is the no-effect control and ±100 the full control effect; nearly all actives have a fitted effect of over 40% in size
# Target sequence (Q9NUW8 whole entry, looked up): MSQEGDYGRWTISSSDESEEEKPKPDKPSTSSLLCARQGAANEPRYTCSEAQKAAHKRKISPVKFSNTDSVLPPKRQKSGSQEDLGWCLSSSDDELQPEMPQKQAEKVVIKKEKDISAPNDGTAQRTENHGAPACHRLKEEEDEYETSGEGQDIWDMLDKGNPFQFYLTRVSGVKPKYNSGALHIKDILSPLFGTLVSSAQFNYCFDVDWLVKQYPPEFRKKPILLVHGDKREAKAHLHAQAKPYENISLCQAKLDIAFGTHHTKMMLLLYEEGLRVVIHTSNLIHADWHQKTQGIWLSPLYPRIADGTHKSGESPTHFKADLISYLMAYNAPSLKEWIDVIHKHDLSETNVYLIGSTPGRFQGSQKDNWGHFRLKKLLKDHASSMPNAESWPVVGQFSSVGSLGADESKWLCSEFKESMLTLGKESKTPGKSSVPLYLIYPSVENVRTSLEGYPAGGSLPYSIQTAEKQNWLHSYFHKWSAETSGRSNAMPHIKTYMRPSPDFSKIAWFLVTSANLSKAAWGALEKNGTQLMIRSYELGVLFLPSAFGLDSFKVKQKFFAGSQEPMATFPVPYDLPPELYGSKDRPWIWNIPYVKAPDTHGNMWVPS
#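 Signal: AlphaScreen proximity between streptavidin donor and anti-FITC acceptor beads on intact substrate. Reaction: Tdp1 1 nM, substrate 15 nM final, 5 min RT after 15 min compound preincubation.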
# HepG2 tox: counter-screen for TGF-b inhibitors: cytotoxicity in HepG2 cells | AID 588856 | HepG2 CAGA-GFP viability, ATP luminescence, 18 h | Potency, µM (titrated, usually from 46.1 µM), for inactives: at the highest dose activity change, negative = cytotoxicity, most hits filed as cytotoxic | 410,000 tested, 0.76% active; further: potency means the concentration at half of the fitted maximal effect
#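 HepG2 CAGA-GFP cells (1000/well, DMEM with 1% FBS) received compound, then TGF-beta at 500 pg/mL final, and were incubated 18 hours at 37 degrees C. Viability was read by CellTiter-Glo luminescence. Media-only wells were set as complete cell-killing and DMSO as no toxicity.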
# TGFb SMAD3 inh: TGF-b pathway inhibition | HepG2 CAGA-GFP TGF-b/SMAD3 reporter, GFP fluorescence, 18 h; TGF-beta stimulated, 500 pg/mL final | Potency, µM (titrated, usually from 46.1 µM), for inactives: top-dose activity, negative = inhibition, most hits filed as inhibitors | 410,000 tested, 1.2% active; further: potency means the concentration at half of the fitted maximal effect; on the % scale 0 is the no-effect control and ±100 the full control effect; nearly all actives have a fitted effect of over 65% in size
#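 Inhibition was scored as loss of TGF-beta-induced (500 pg/mL final, 18 hours, 37 degrees C) GFP in HEPG2 cells carrying a CAGA-GFP reporter, in DMEM with 1% FBS. Well GFP was summed per cell; Activity was normalised to unstimulated and stimulated DMSO wells, then concentration-response fitting.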
# * = called active by the depositor; ? = inconclusive; / = not tested or not shown; [ ] = dose if it differs, or a comment. Most compounds without a hit are left out; they make up all but 19% or so of the library. Unless noted, the call rests on the fitted dose curve; in most records, active means well fitted curve in the direction sought with a large enough effect; inconclusive means small, poorly fitted or top-dose-only effect, or another doubt; inactive means no such curve, though single readings can be large; an effect the other way counts as inactive or inconclusive.
SMILES,TDP1 cell CPT,IL1B secr inh,DT40 TDP1 no CPT,TDP1 block,HepG2 tox,TGFb SMAD3 inh
Cc1ccc(Nc2cc(C)nc3c(C)cccc23)cc1,?,-88*,?,2%,-21%,?
COc1nc(SCC(=O)Nc2ccccc2Cl)nc(N(C)C)n1,?,13,-20%,2%,5%,6%
Cc1nc(-c2cccc(NC(=O)C3CCCCC3)c2)cs1,?,-5,-24%,0%,-20%,?
COc1cc(NC2c3ccccc3C(=O)N2Cc2ccc3c(c2)OCO3)cc(OC)c1OC (stereo not drawn),-7%,-7,?,5%,-8%,-6%
COC(=O)c1ccc(NC(=S)N2CCN(CCO)CC2)cc1,-2%,-5,2%,1%,-8%,-13%
Cc1cc(C(=O)Nc2ccccc2-c2nc(CNC(=O)c3cc4ccccc4cn3)c(C)o2)c(C)o1,0%[9.04 µM],/,-2%,/,/,/
COc1ccc(C(=O)N2CCCC(c3nc(SCc4ccccn4)ncc3C)C2)cc1F (stereo not drawn),9.2µM*,/,7.3µM*,/,/,/
COc1ccccc1CN(CC(=O)NCc1ccc2c(c1)OCO2)C(=O)c1ccc2c(c1)OCCO2,?,0,21µM*,9%,3%,-1%
CC(C)(C)C(=O)Nc1cccc(C(=O)c2cccc(NC(=O)C(C)(C)C)c2)c1,?,-1,8.2µM*,3%,-1%,-33%
Cc1nc2nc(SCC(=O)NCCN3CCOCC3)nn2c(C)c1Cc1ccccc1,4%,16,3%,1%,1%,0%
COCCCNc1ncnc2c1cnn2-c1ccc(C)cc1C,-17%,-11,-10%,4%,-7%,0%
CCCCC(c1nnnn1CC1CCCO1)N1CCN(c2cc(Cl)ccc2C)CC1 (stereo not drawn),?,-11,16µM*,5%,7%,2%
COc1cccc(-c2nc3cc(SC)ccc3cc2CN(C(=O)c2sccc2C)C2CC2)c1,2%,/,-2%,/,/,/
O=C(c1cccs1)N1CCN(c2ccc([N+](=O)[O-])cc2F)CC1,?,0,-21%,/,5%,4%
COc1cccc(C2=NS(=O)(=O)N(C)C(C(=O)Nc3ccccc3SC)=C2)c1,16µM*,/,?,9%,-27%,-10%
CCOC(=O)Cn1c(=O)n(-c2cccc(Cl)c2)c2nc(-c3ccccc3Cl)nc(C(N)=O)c21,/,/,/,4%,-26%,?
O=S1(=O)C=C(Sc2nc3cc(Cl)ccc3o2)c2ccccc21,0.58µM*,-119*,0.46µM*,-1%,-11%,-31%
Cc1ccccc1CC(=O)Nc1cccc(S(=O)(=O)N2CCCC2)c1,-8%,0,11%,1%,-29%,-21%
CCCCc1c(Cc2ccccc2)ncn1CCc1ccccc1OC,2.9µM*,-58*,5.2µM*,/,/,/
O=C(Nc1ccc(Cl)cc1)Nc1ccccc1CC[N+](=O)[O-],13µM*,-15,?,2%,4%,9%
CC(C)(C)c1ccc(-c2nc(-c3ccncc3)no2)cc1,?,51,16µM*,-8%[56.1 µM],10µM*,16µM*
CCN(CC)CCNC(=O)c1ccc(NC(=O)c2ccc(S(=O)(=O)N3CCCCCC3)cc2)cc1,?,-8,?,/,-40%,?
COc1ccc(CNC(=O)c2cc3sccc3n2C)cc1,2%,/,-30%,1%,1%,/
O=C(CCCc1nc2ccccc2s1)N1CCN(c2ccccc2F)CC1,?,91,-14%,4%,-21%,-20%
Cc1nc2sc(C(=O)Nc3ccc(F)cc3)c(N)c2c(-c2ccc(Br)cc2)c1C(=O)Nc1ccc(Cl)cc1,?,/,?,0%,-17%,-6%
SMILES,TDP1 cell CPT,IL1B secr inh,DT40 TDP1 no CPT,TDP1 block,HepG2 tox,TGFb SMAD3 inh
Cc1ccc(C(=O)N2CCN(C(=O)c3ccccc3)C2c2ccc(N(C)C)cc2)cc1 (stereo not drawn),-7%,-4,?,0%,-8%,?
Cc1ccccc1Nc1c(-c2ccc(N3CCOCC3)cc2)nc2ncccn12,?,-29,?,0%,-21%,-28%
O=C(Nc1cccc(S(=O)(=O)NC2=NCCC2)c1)c1cc(=O)[nH]c2ccccc12,-6%,3,14%,0%,-4%,-9%
CN(Cc1ccccc1)C(=O)CCSc1nc(-c2ccc3c(c2)OCO3)cc(C(F)(F)F)n1,?,8,18µM*,0%,4%,6%
CCOc1ccc(CNC(=O)c2ccc(NC(=O)N3CCCCc4ccccc43)cc2)cc1OC,-21%,/,3%,2%,-1%,-13%
Nc1nc(COC(=O)C2CCN(C(=O)c3ccc(Cl)cc3)CC2)nc(Nc2ccccc2)n1,-8%,0,-14%,2%,-7%,2%
CSc1ccc(/C=N/NC(=O)c2ccc(O)cc2)cc1,26µM*,-5,?,1%,-60%,2%
CCc1ccc(C2CC(=O)c3c([nH]c(C(=O)OC4CCCC4)c3C)C2)cc1 (stereo not drawn),?,/,?,2%[12.3 µM],6%,8%
COCCNC(=O)Cn1c(=O)c2cccn2c2ccc(F)cc21,4%,/,-4%,3%,-25%,-12%
COc1ccc(C(C(=O)NC2CCCC2)N(C(=O)Cc2cccs2)C2CC2)cc1OC (stereo not drawn),10%,-7,-2%,/,5%,-8%
CCOc1cc2[nH]c(=S)n(CCN3CCCCC3CC)c(=O)c2cc1OCC (stereo not drawn),?,-24,16µM*,0%,-25%,2%
CC(C)n1c(SCc2ccccc2F)nc2c1c(=O)n(C)c(=O)n2C,21µM*,46,26µM*,-1%,-20%,0%
CC1CN(CCCCOc2ccc(Cl)c3ccccc23)CC(C)O1 (stereo not drawn),?,?,10µM*,/,-59%,16µM*
Cc1ccc(NC(=O)CN2C(=O)CSc3ccc(S(=O)(=O)N(C)C)cc32)cc1C,16µM*,/,?,8%,-27%,?
CN(C)c1ccc(-c2ccc3ncnc(N(C)C)c3c2)cc1,0.46µM*,/,0.37µM*,/,/,/
